Compounds with a hit are over-represented: about 3.1% of the library has one in this group of screens.
KKLEB tox = cytotoxicity in KKLEB CF airway cells, primary screen, cytotoxicity control for CF NF-kB inhibitor project, cell-based, uHTS, fluorescence assay plates | KKLEB CF airway cells viability, ATPlite luminescence, overnight; active compounds read low; cells stimulated with P. aeruginosa culture filtrate | activity change (cytotoxicity), % at 5 µM | hit rate 0.36% among 360,000;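 active = corrected activity change at or below -50% at 5 µM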
CF NFkB inh = inhibitors of PAF-induced NF-kB signaling, primary screen, cell-based, GFP fluorescence, uHTS | KKLEB NF-kB-GFP reporter, GFP fluorescence overnight | inhibition, % at 5 µM | hit rate 0.86% among 360,000 | AID 588850, 2011;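 active = at least 50% inhibition at 5 µM, scaled per plate between neutral and stimulator controls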;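 note: PAF is a Pseudomonas aeruginosa culture filtrate used as stimulus; plate controls were PAF-stimulated DMSO wells for no effect and unstimulated DMSO wells for full effect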
MITF TRPM1 inh = inhibitors of MITF-dependent TRPM1 promoter reporter, primary screen, cell-based, SK-MEL-5, single point, luciferase; SK-MEL-5 TRPM1 promoter luciferase, 24 h; inhibition, % at 12.5 µM; hit rate 0.83% among 330,000; AID 488899, 2010;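 active = mean inhibition across replicates of 60% or more, whatever share of single replicates reaches that level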
HIF-2a block = HIF-2a reporter inhibitors, primary screen, luminescence, 786-0 RCC cells. 786-0 RCC cells HIF-2a reporter, luciferase luminescence, overnight. inhibition, % at 18.8 µM. hit rate 0.72% among 360,000. AID 624352, 2012;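 active = inhibition of the luminescence signal of 40% or more relative to plate controls, in a single-dose primary screen at 18.75 µM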
Peg3 promoter = Peg3 promoter-driven luciferase inhibitors, primary screen, cell-based, HeLa, luciferase luminescence | hit rate 1.7% among 360,000 | inhibition, % at 20 µM | HeLa PEG-Prom luciferase reporter, overnight | AID 588405, 2011;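 active = inhibition of at least 50% at 20 µM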
ABHD5-PLIN5 inh = ABHD5-PLIN5 interaction inhibitors, primary screen, cell lysate, split luciferase complementation, luminescence. Perilipin-5 (Homo sapiens) + 1-acylglycerol-3-phosphate O-acyltransferase ABHD5 (Homo …. Split G. princeps luciferase complementation, 4 h. inhibition, % at 4 µM. hit rate 0.78% among 360,000. AID 602281, 2012;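 active = inhibition above the mean inhibition across every tested compound plus 3 SD, cut at about 22% in these data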;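 note: 0% = DMSO only wells and the 100% control is not disclosed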
Target sequence (Q00G26 whole entry, looked up): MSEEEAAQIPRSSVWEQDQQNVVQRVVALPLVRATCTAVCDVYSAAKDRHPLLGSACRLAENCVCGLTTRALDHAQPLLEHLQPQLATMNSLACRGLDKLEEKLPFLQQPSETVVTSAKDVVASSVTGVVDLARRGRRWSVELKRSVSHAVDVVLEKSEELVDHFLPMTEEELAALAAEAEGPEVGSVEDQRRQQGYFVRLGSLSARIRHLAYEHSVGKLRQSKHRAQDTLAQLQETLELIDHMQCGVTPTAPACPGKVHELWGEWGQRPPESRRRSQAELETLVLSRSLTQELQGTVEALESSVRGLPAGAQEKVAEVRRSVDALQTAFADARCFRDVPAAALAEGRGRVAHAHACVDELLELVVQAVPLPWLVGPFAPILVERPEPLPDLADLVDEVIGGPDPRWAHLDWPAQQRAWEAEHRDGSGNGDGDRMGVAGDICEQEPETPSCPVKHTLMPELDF
Target sequence (Q8WTS1 whole entry, looked up): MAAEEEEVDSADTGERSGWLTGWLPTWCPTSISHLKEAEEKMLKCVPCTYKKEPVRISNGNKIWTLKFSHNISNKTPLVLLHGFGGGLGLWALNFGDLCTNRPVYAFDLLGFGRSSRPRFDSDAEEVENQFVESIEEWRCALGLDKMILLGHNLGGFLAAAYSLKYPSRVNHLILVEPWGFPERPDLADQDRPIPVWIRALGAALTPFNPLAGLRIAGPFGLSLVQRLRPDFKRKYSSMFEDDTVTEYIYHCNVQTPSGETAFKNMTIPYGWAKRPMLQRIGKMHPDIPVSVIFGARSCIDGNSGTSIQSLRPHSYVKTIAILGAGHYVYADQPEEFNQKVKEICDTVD
ABHD5 PLIN5 conf = ABHD5-PLIN5 interaction inhibitors, confirmation, biochemical, luminescence; hit rate 67% among 2,200; AID 651612, 2012; shares compounds with ABHD5-PLIN5 inh; inhibition, % at 4 µM; in the data active = inhibition above about 23%;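 note: 0% = DMSO vehicle wells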
HNF4 split-luc = HNF4 dimerization inhibitors, counter-screen for ABHD5-PLIN5 interaction inhibitor project, biochemical, split-luciferase complementation, luminescence; hit rate 77% among 2,200; AID 651674, 2012; inhibition, % at 4 µM; shares compounds with ABHD5-PLIN5 inh;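 active = mean inhibition across replicate wells exceeding the computed hit threshold, cut at about 13% in these data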;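 note: light from luciferase halves that rejoin when HNF4 fusion proteins dimerize; 0% = DMSO only wells and the 100% control is not given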
The depositor's hits bear a star.

`O=C(O)c1cccc(-n2sc3ccccc3c2=O)c1` gave KKLEB tox 10, CF NFkB inh -1, MITF TRPM1 inh 14, HIF-2a block -1, Peg3 promoter -4, ABHD5-PLIN5 inh 109*, ABHD5 PLIN5 conf 97* and HNF4 split-luc 120*.
Screening COc1ccc(CN2CCOCC2)cc1OC returned KKLEB tox 5, CF NFkB inh -4, MITF TRPM1 inh -13, HIF-2a block 3, Peg3 promoter 13 and ABHD5-PLIN5 inh -2.
Screening Clc1ccccc1CSc1nnc(-c2cccnc2)n1Cc1ccco1 returned KKLEB tox -7, CF NFkB inh 0, MITF TRPM1 inh 6, HIF-2a block 16, Peg3 promoter 5, ABHD5-PLIN5 inh 31*, ABHD5 PLIN5 conf 9 and HNF4 split-luc 12*.
`Cc1ccc(CN2CCC[C@]3(N[C@H](c4ccccc4)[C@@H]4C(=O)N(C)C(=O)[C@@H]43)C2=O)cc1` gave KKLEB tox 13, CF NFkB inh -13, HIF-2a block 4, Peg3 promoter 1 and ABHD5-PLIN5 inh 0.
N#Cc1ncc(Cc2ccccc2)nc1C#N was read as KKLEB tox 12, CF NFkB inh -14, MITF TRPM1 inh 9, HIF-2a block 28, Peg3 promoter 30, ABHD5-PLIN5 inh 30*, ABHD5 PLIN5 conf 46* and HNF4 split-luc 21*.
For CC(=O)N(c1cccc(C(F)(F)F)c1)c1nc(/C=C/C(=O)O)cs1 the results were KKLEB tox 0, CF NFkB inh 12, MITF TRPM1 inh 2, HIF-2a block 11, Peg3 promoter 22 and ABHD5-PLIN5 inh 1.
O=C(O)CN1C(=O)C=CC1=O was read as KKLEB tox 6, CF NFkB inh -1, HIF-2a block 9, Peg3 promoter 0, ABHD5-PLIN5 inh 66*, ABHD5 PLIN5 conf 47* and HNF4 split-luc 104*.
For CCCCCNC(=O)C(c1ccc(C(F)(F)F)cc1)n1c(=O)c(-c2ccco2)nc2ccccc21 (stereo not given) the results were HIF-2a block 6, ABHD5-PLIN5 inh 83*, ABHD5 PLIN5 conf 47* and HNF4 split-luc 6.
For CN=c1scc(-c2ccco2)n1/N=C/c1ccc(O)c(O)c1 the results were KKLEB tox -6, CF NFkB inh -6, MITF TRPM1 inh 2, HIF-2a block -126, Peg3 promoter -136 and ABHD5-PLIN5 inh 2.
Screening O=C(Nc1ccc2c(c1)OCCO2)C(c1ccccc1F)n1c(=O)c(-c2ccco2)nc2ccccc21 (stereo not given) returned HIF-2a block -13, ABHD5-PLIN5 inh 26*, ABHD5 PLIN5 conf 32* and HNF4 split-luc 10.
Screening CC(Oc1ccc(Cl)cc1)c1ccc(C#N)c(=O)[nH]1 (stereo not given) returned KKLEB tox 14, CF NFkB inh -15, MITF TRPM1 inh 7, HIF-2a block 23, Peg3 promoter 9 and ABHD5-PLIN5 inh 5.

From PubChem BioAssay
